Source: PubChem BioAssay AID1508600 (Functional Genomics Laboratory (NCATS/FGL), 2020)
Among all 53,000 sequences or so, about 3,700 (7%) were called active. Shown is part of a subset that was picked to be rich in actives. Unmarked numbers belong to inactive results.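 Rule for the calls: active = gene knockdowns whose robust z-score for IL-1 alpha signal is at least 2 or at most -2, so actives lie on both sides; inactive = the rest.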

Experiment: Components of the Cytosolic LPS Sensing Pathway: Gene Identification via Genome-wide siRNA Screen;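 note: robust z of the log signal after scaling to non-targeting control siRNA wells of the plate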
Settings: RAW264.7 macrophages, IL-1a HTRF, actives lie on both sides, screened at 100 nM (by protocol), cells primed 5 h with Pam3CSK4 first
How it was run: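 Mouse macrophage line RAW264.7 is transfected with siRNA (100 nM final), grown 48h, primed with TLR ligand Pam3CSK4 5 h and given intracellular LipidA 24 h. IL-1a in supernatant is read by HTRF and viability by luminescence.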

First: GGCUUUUUGUCUAACAAGUTT against Trappc13
Second: GCUGGUUAUUCUCUUAUAGTT against Cavin2
The z-score of the first is lower: 0.23 for the first, 1.97 for the second.

Going from GGUAGGUCGUCGAGAAUACTT against Prss44 to GGAUCCUCUGGUAAAGGGATT against Gng11, the z-score falls from 0.17 to -1.75.

First: GGAGUUCCUCAUGAAGAUGTT against Tmem241
Second: GGUGCAAACAGACACCAGATT against Dct
The z-score of the first is lower: -1.27 for the first, -0.982 for the second.

Compared with GGGAGGGAAUAGUCAAAAATT against Timm17b, GGAGAGCAAGGAGAACCAATT against Itga7 is higher in z-score: 0.909 for the first, 1.35 for the second.

Compared with CGAUUACUGAACACUAUAUTT against Metap1, GGUGUACCCAGUACUGCCATT against Cdk2 is lower in z-score: 1.94 for the first, 0.57 for the second.

Going from CGGACAGAUACAAUAGCUATT against Zc3h4 to GUCUUUCCCUAAAAACAGCTT against Vmn1r47, the z-score rises from -1.53 to -1.28.

Going from GGAGAACUUCAACAAUGUCTT against Tesc to GGAGUUUCGCAUGAGCCUGTT against Shroom1, the z-score falls from 0.46 to -0.0803.

Compared with GCCACUAUUGAAGCUUGCCTT against Olfr1209, GGAGGAGUUCCAGAUCCACTT against Pald1 is lower in z-score: 1.32 for the first, -0.356 for the second.

Going from GGACAGCAUGAUCCUACAATT against Smr2 to GGAAAUACCCUGAUAGCCATT against Etl4, the z-score rises from -0.962 to 0.215.

Going from GGUAGGAAGCUAGAGAAAUTT against Synj2 to GGACUUUAGUGACAGCUAUTT against Fam243, the z-score falls from 0.139 to -0.233.

Going from GGCAGCCCUCAAGUUAAUCTT against Zfp612 to GCACCUUCCAUCGGAAUGCTT against Tyw5, the z-score rises from -0.552 to -0.269.

Compared with “GGAGAAAAAGAUCUCAGCUTT against D830039M14Rik”, CCAUGGCCAAGAACUAGUUTT against Hp is higher in z-score: -0.021 for the first, 1.26 for the second.

First: GGAUUUGAAAUAGGAAUAGTT against Sh3yl1
Second: CCCUAUCUUCAGGCCAUUGTT against Gm10283
The z-score of the first is higher: 0.689 for the first, -1.97 for the second.

Going from CCUGGAGUUAGUUUGACAGTT against Atf4 to GGGCCUAUCUGAAAGUUUATT against Nrm, the z-score falls from -0.042 to -0.262.

First: GGUAGAAGAAUGCAUAAUGTT against Sema3e
Second: CGAGAAUACCAAACUCGUGTT against Usp17ld
The z-score of the first is higher: 0.82 for the first, -0.255 for the second.

First: GCAGUAAGCUUUUGCUAAATT against Zfp334
Second: CCUCUUCGGGAAAAUUCUATT against Dao
The z-score of the first is higher: 1.26 for the first, -0.083 for the second.

Going from GGGAUAUCUAAUCAAAACCTT against St8sia5 to GGCAAAGCAACAAUAUCUATT against Cct7, the z-score falls from -0.131 to -0.809.

Compared with GGUAUCAAAACAACAGUCCTT against Upk1b, CCUCAAAUUUUGGGUCUCATT against Bcat2 is lower in z-score: -0.709 for the first, -1.48 for the second.

Compared with GGGUGAGAUAGGAAAGUGGTT against Rab43, GAUUCUCAUCUCAAUAAGCTT against Serpinb9g is higher in z-score: -0.111 for the first, 0.439 for the second.

Going from CCUCCAAGACUUAAAAGUATT against Csde1 to CCUUAUAACUCUUACGUUUTT against Naa50, the z-score falls from 0.776 to -0.169.

Compared with GGAAAUGAAGACAUACCUGTT against Olfr175, GGAGUGAUGUCUUCACUGATT against Snx31 is lower in z-score: 0.741 for the first, -1.12 for the second.

First: GGUCUUCAUGAAAACCCUCTT against Polr2d
Second: GCUAGGUGAUCAGAGAACUTT against Nsl1
The z-score of the first is lower: -0.967 for the first, 0.222 for the second.

First: GGCCUUCAGUCAAGCAUCATT against Myom1
Second: GCCCAUUGUAAUAAAAGCCTT against Dnali1
The z-score of the first is higher: 0.906 for the first, -0.582 for the second.

First: CCAAGAUGCACAGUGAUAATT against Pknox2
Second: GGAUAUCGUCUGCUACCUGTT against Dgkb
The z-score of the first is lower: -0.925 for the first, 0.945 for the second.

Compared with GCACAACCAUAAUUCCAAATT against Olfr828, CCGAAUAGUAGAUAUUAGATT against Zbtb1 is lower in z-score: -0.343 for the first, -0.628 for the second.

First: GGAAGUCUGUCCAAAGCAUTT against Olfr190
Second: GUUCUGCUUUUUGUCAUAUTT against Olfr1431
The z-score of the first is higher: 0.248 for the first, -0.79 for the second.

Going from GGAGAUGGUUAUGUGGGAUTT against Tgoln2 to GGUGAAACCUGUCAUUCACTT against Dcdc2a, the z-score falls from 0.879 to -0.405.

First: GGGUUUGAUCAACAGAGCCTT against Id1
Second: GGUGAAGAGCUUCUUGAUCTT against Zfyve27
The z-score of the first is lower: -0.64 for the first, -0.362 for the second.

Compared with GUUUGAGUCUGGAGACGUGTT against Commd4, GGUAAAGCCUUUCAGGAAGTT against Tmem80 is lower in z-score: 0.917 for the first, -0.946 for the second.

First: GGAGAGUGACAUCAUCGUATT against Obsl1
Second: GGUCAGAGAAAUGAUGUCUTT against Osbpl11
The z-score of the first is higher: -0.0139 for the first, -1.77 for the second.

First: GGAAAAGGAAUUCUCCAGATT against Atrip
Second: GGCUUGCUGAUUAAAGAUGTT against Strbp
The z-score of the first is higher: 0.624 for the first, -0.544 for the second.

Going from GGCUUGACUGAAUAAUAAUTT against Gpr157 to GCAGAGAGAGCGUGAAUCCTT against AB124611, the z-score rises from -0.424 to 0.598.

First: GGUUUUCCCUCCAGAUGAGTT against Mtch1
Second: GGUGGUAAUUGGUGUGGCATT against Slc9b2
The z-score of the first is lower: -0.336 for the first, -0.188 for the second.

First: GGUUUCUUUGCCUACCCAGTT against Prrc2b
Second: GGGUGACAACCAAAGACUGTT against Mill1
The z-score of the first is lower: -1.13 for the first, 0.174 for the second.

Going from “GGAUCAUGCAAACCAAAGCTT against 4930522H14Rik” to GAGAACUCUCUAAACAAGUTT against Cks2, the z-score rises from 0.193 to 0.714.

Going from GGAACAGUCGUGGUAAAGUTT against Gnl2 to GGUGUUUGUUCGGAAGCUCTT against Pes1, the z-score rises from -0.767 to -0.345.

Going from GGAAGAAGCACAAUUUGAATT against Selenof to “CCUACUCCACGGGUAUUUUTT against 1700065D16Rik”, the z-score rises from -0.946 to -0.331.

Compared with GGGCCUGAUUUGUCCUCACTT against Sytl1, GGACGGUCCUCUUAAAAGATT against Chat is higher in z-score: -1.57 for the first, -0.394 for the second.

Going from GGCCUAUCAGAUAAAGAAGTT against Vps37b to GGUUACUGCUCUCAUGUACTT against Olfr247, the z-score falls from -1.04 to -1.28.

Going from GGAGCACUUGUGGAUCAAUTT against Efhd1 to GCAUUUAAUGGCAUUACUGTT against Otol1, the z-score falls from 1.03 to 0.596.

First: GCUGGCGGAGCAAACUCAATT against Foxd3
Second: GGAAUGAAAAACCUACAUGTT against Cxcl13
The z-score of the first is higher: 0.756 for the first, 0.453 for the second.

Compared with GUUAUUUGUAUGGUGAGAUTT against Hpcal1, GGCUGCCUAACUGAUAACATT against Inpp4b is higher in z-score: -1.06 for the first, 0.24 for the second.

First: GGACACUUUACAGUGAUUGTT against Skint4
Second: GCCUCUGAAAGUGUAAUUATT against Ccdc103
The z-score of the first is higher: 1.1 for the first, 0.184 for the second.

Going from GGUGAUUCAACUCACUUGUTT against Olfr1353 to GGUAUGUUUUAUCUUGACATT against Olfr851, the z-score rises from -1.33 to 0.269.

With GGCAAACGAUAAAGAAAUCTT against Ptp4a2 the z-score was 1.58.

For GGGCUGUCUAAGAAUGCAATT against Nlrp14, the z-score was -2.08 (active).
With CCACUACAAUGUAGCGACGTT against C1qtnf9 the z-score was -2.24 (active).
For GGAGAUGUUGGACUUCAUGTT against Nxnl2, the z-score was -2.42 (active).
In the case of GGGCUGUGAACACAAGUGUTT against Megf6, the z-score is reported as 2.02 (active).
In the case of GCACAAUUGGAAUUGUACATT against Ubqln2, the z-score is reported as -2.18 (active).
For GCGGUUAUCUGCAUAUAGATT against Ahctf1, the z-score was -2.47 (active).
For GGUCAAAUGCACCCGAUUATT against Hoxc10, the z-score was 2.44 (active).
In the case of GGGAAUUUACUGCAGGAUATT against Itln1, the z-score is reported as 2.72 (active).
With GGCGUGUAUCUAUACACACTT against Glp1r the z-score was 3.1 (active).
With GCGUGUUGAAUUGAGGAAGTT against Galnt11 the z-score was 4.15 (active).
With GGAGUUCAAAGAUGCAAUUTT against Zfyve27 the z-score was 2.33 (active).
With GGACACUUCCAAGUAUUGGTT against Tns1 the z-score was -2.11 (active).
For GGAGAGCAUUCCCAUUGCUTT against Ddx6, the z-score was -2 (active).
With GGUUCACAGAAAUGGAUGATT against Zfp507 the z-score was -2.91 (active).
In the case of GGAUAGUCAUCAACAGAGCTT against Psma7, the z-score is reported as -2.42 (active).
For GGUGCCGCACACAAACAAUTT against Hipk2, the z-score was -2.02 (active).
In the case of GCAUCAUGAACUCCUUUGUTT against H2bc1, the z-score is reported as -2.43 (active).
For GGGAUCAGGCCAUUUCCAUTT against Vav2, the z-score was 2.26 (active).
